Reference: PubChem BioAssay (Tox21)
Results filed as inconclusive are left out. Activity calls are given as the source filed them. Unless noted, calls come from the whole dose curve; as a rule, active = well fitted curve in the direction sought with a large enough effect in the repeat runs; inconclusive = weak or mixed curves; inactive = no such curve, though single readings can be large; an effect the other way counts as inactive or inconclusive.

Columns and labels:
[1] = qHTS assay for small molecule agonists of the p53 signaling pathway (AID 651631; calls by dose curve; note: nearly all actives have a fitted effect of over 15% in size)
How it was run: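 p53RE-bla HCT-116 cells; compounds 16 h, 37 °C; LiveBLAzer B/G FRET substrate 2 h RT; fluorescence intensity read-out, qHTS format.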

[2] = qHTS assay for small molecules that induce genotoxicity in human embryonic kidney cells expressing luciferase-tagged ATAD5 (AID 651632); note: nearly all actives have a fitted effect of over 15% in size
How it was run: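 Quantitative HTS in HEK293T expressing luciferase-tagged ATAD5, whose levels rise upon DNA damage. Exposure ran 16 hr at 37C and 5% CO2, with luminescence read 30 min after Amplite addition at room temperature.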

[3] = qHTS assay for small molecule agonists of the p53 signaling pathway - cell viability (AID 651633; calls by dose curve;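 note: p53RE-bla HCT reporter cells with a stable beta-lactamase p53 reporter; series mostly up to about 83 µM; nearly all actives have a fitted effect of over 30% in size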)
How it was run: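 Viability counter-read: CellTiter-Glo luminescence (30 min, room temperature) in the same p53RE-bla plates. These plates had been exposed to compounds for 16 h at 37 C.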

[4] = qHTS assay for small molecules that induce genotoxicity in human embryonic kidney cells expressing luciferase-tagged ATAD5 - cell viability (AID 651634; calls by dose curve; note: nearly all actives have a fitted effect of over 25% in size)
How it was run: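 After 15.5 hr incubation with compound at 37C, 5% CO2, HEK293T ATAD5-luciferase cells received CellTiter-Fluor reagent; fluorescence intensity was quantified following 30 min at 37C.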

[5] = qHTS assay for small molecule disruptors of the mitochondrial membrane potential - cell viability (AID 720634; calls by dose curve;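 note: human HepG2 liver cancer cells; series mostly up to about 83 µM; nearly all actives have a fitted effect of over 20% in size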)
How it was run: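 ATP-based luminescent viability readout (CellTiter-Glo, 30 min, room temperature) in HepG2 cells multiplexed with the m-MPI membrane potential dye; compound exposure lasted 1 hr at 37 C.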

[6] = qHTS assay to test for compound auto fluorescence at 535 nm (green) in HepG2 cells (AID 720675)
[7] = qHTS assay to test for compound auto fluorescence at 460 nm (blue) in HEK293 cells (AID 720678)
How it was run: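 Auto fluorescence in the blue band was quantified as triamterene equivalency. HEK293 cells were seeded at 2,000/well, dosed after a 4-5 hr attachment, and kept overnight at 37C before the 405/460 nm reading.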

[8] = qHTS assay to test for compound auto fluorescence at 590 nm (red) in HEK293 cells (AID 720679)
How it was run: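 Autofluorescence equivalency to Rose Bengal sodium, 540/590nm, in HEK293 cells exposed overnight to 23 nL compound per well.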

[9] = qHTS assay to test for compound auto fluorescence at 535 nm (green) in HEK293 cells (AID 720680)
[10] = qHTS assay to test for compound auto fluorescence at 460 nm (blue) in HEK293 cell free culture (AID 720681)
How it was run: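 Blue fluorescence (Ex 405/Em 460 nm, triamterene-equivalent) was read immediately after pin transfer of compound or DMSO into medium (DMEM, 10% FBS) without cells.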

[11] = qHTS assay to test for compound auto fluorescence at 590 nm (red) in HEK293 cell free culture (AID 720683)
How it was run: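 Red-channel autofluorescence of compounds in culture medium (DMEM, 10% FBS), no cells, measured at 540/590 nm. Rose Bengal sodium is the reference fluorophore for equivalence.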

[12] = qHTS assay to test for compound auto fluorescence at 590 nm (red) in HepG2 cell free culture (AID 720684)
How it was run: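 No cells present: MEM + 10% FBS only. Compound pinned in, red label read (540/590 nm). Activity = fluorescence equivalent to Rose Bengal sodium.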

[13] = qHTS assay to test for compound auto fluorescence at 460 nm (blue) in HepG2 cell free culture (AID 720685)
How it was run: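 Cell-free plates of MEM plus 10% FBS received 23 nL compound or DMSO vehicle; blue-channel (405/460 nm) intensity scored against triamterene as reference fluorophore.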

[14] = qHTS assay to test for compound auto fluorescence at 460 nm (blue) in HepG2 cells (AID 720687)
How it was run: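 Blue-channel autofluorescence (Ex/Em 405/460 nm, triamterene-equivalent) was measured after 1 hr compound exposure at 37 C, 5% CO2. Cells were HepG2, plated overnight at 37 C in MEM plus 10% FBS.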

[15] = qHTS assay for small molecule disruptors of the mitochondrial membrane potential (AID 720635)
How it was run: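 Mitochondrial membrane potential tracked with Mito-MPS dye, red aggregates (ex 540/em 590 nm) against green monomers (ex 490/em 535 nm). Compound treatment 1 hr at 37C, dye 30 min in HepG2.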

[16] = target: Glucocorticoid receptor (Homo sapiens) (UniProt P04150); test: qHTS assay to identify small molecule agonists of the glucocorticoid receptor (GR) signaling pathway (AID 720691; active = well fitted activation curve with a large enough effect in the signal ratio in the repeat runs, not every such curve was filed as active; the % refers to the signal ratio)
How it was run: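 Cells: GR-bla HeLa, endogenous GR with stably integrated GRE-beta-lactamase reporter. Treatment 18 h, 37 C, compounds delivered in DMSO. Detection via LiveBLAzer B/G FRET substrate, 2 h RT, fluorescence intensity.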

[17] = target: Glucocorticoid receptor (Homo sapiens) (UniProt P04150); test: qHTS assay to identify small molecule antagonists of the glucocorticoid receptor (GR) signaling pathway (AID 720692; active = well fitted inhibition curve with a large enough effect in the signal ratio in the repeat runs, not every such curve was filed as active; the % refers to the signal ratio)
How it was run: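 Quantitative HTS in antagonist format: HeLa cells expressing endogenous GR and a stably integrated GRE-bla reporter, stimulated with 5 nM dexamethasone (final) alongside test compounds for 18 h.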

[18] = qHTS assay to test for compound auto fluorescence at 590 nm (red) in HepG2 cells (AID 720674)
How it was run: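 Red autofluorescence (Ex/Em 540/590 nm, Rose Bengal sodium equivalents) was measured in HepG2 cells, 2,000 per well in MEM plus 10% FBS, plated overnight at 37 C. Readings were taken 1 hr after adding 23 nL compound or DMSO, at 37 C and 5% CO2.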

[19] = qHTS assay to test for compound auto fluorescence at 535 nm (green) in HEK293 cell free culture (AID 720682)
How it was run: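 Cell-free medium (DMEM, 10% FBS) receives compound or DMSO by pintool. Plate read directly at Ex 485/Em 535 nm. Signal converted to fluorescein equivalency.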

[20] = qHTS assay to test for compound auto fluorescence at 535 nm (green) in HepG2 cell free culture (AID 720686)
% is set by controls: 0 for no effect and ±100 for the full control effect.

Chain of Glucocorticoid receptor (Homo sapiens) (P04150 whole entry, looked up): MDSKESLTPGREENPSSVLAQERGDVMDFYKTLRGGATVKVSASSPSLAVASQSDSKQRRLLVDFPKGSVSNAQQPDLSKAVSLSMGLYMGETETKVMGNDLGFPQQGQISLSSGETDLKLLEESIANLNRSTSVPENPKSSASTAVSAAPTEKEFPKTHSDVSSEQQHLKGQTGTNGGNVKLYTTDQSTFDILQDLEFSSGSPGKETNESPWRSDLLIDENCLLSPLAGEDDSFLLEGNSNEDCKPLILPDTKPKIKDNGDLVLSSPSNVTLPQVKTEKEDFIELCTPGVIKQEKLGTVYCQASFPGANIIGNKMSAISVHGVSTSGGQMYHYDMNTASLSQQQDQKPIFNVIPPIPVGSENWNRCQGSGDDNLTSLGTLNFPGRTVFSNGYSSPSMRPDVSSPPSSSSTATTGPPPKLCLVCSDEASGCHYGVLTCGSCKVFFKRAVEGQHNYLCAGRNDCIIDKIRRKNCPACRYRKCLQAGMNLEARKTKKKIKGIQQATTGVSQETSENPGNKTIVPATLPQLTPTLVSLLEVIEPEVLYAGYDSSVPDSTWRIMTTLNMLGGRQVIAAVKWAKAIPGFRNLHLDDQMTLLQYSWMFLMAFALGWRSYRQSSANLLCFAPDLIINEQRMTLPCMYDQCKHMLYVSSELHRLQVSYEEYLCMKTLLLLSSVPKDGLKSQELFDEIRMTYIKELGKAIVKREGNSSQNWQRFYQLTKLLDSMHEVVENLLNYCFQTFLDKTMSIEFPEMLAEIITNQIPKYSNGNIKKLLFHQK

C[N+](C)(C)CCCCCC[N+](C)(C)C
inactive: outcome [1] | Potency [2] | outcome [3] | Potency [4] | Potency [5] | outcome [6] | outcome [7] | outcome [8] | outcome [9] | outcome [10] | outcome [11] | outcome [12] | outcome [13] | outcome [14]

CCCCOCCOCCOCCCC
inactive: outcome [1] | Potency [2] | Potency [4] | Potency [5] | Potency [15] | outcome [6] | outcome [7] | outcome [8] | outcome [9] | outcome [10] | outcome [11] | outcome [12] | outcome [13] | outcome [14] | Potency [16] | Potency [17]

COc1ccccc1OCC(O)CN1CCN(CC(=O)Nc2c(C)cccc2C)CC1 (configuration not stated)
inactive: outcome [1] | Potency [2] | Potency [4] | Potency [5] | outcome [18] | outcome [7] | outcome [9] | outcome [10] | outcome [19] | outcome [11] | outcome [12] | outcome [13] | outcome [20] | outcome [14] | Potency [16] | Potency [17]

c1cnc(N2CCN(Cc3ccc4c(c3)OCO4)CC2)nc1
inactive: Potency [2] | outcome [3] | Potency [4] | Potency [5] | Potency [15] | outcome [18] | outcome [6] | outcome [7] | outcome [8] | outcome [9] | outcome [10] | outcome [11] | outcome [12] | outcome [13] | outcome [20] | outcome [14] | Potency [16] | Potency [17]

COC(=O)c1cc(C(=O)OC)cc(S(=O)(=O)O)c1
inactive: outcome [1] | Potency [2] | Potency [4] | Potency [5] | Potency [15] | outcome [18] | outcome [7] | outcome [8] | outcome [9] | outcome [10] | outcome [19] | outcome [11] | outcome [12] | outcome [13] | outcome [20] | outcome [14] | Potency [16]

CCOC(=O)Nc1ccc(NCc2ccc(F)cc2)nc1N
inactive: Potency [2] | outcome [3] | Potency [4] | Potency [5] | Potency [15] | outcome [18] | outcome [6] | outcome [8] | outcome [9] | outcome [19] | outcome [11] | outcome [12] | outcome [20] | Potency [16] | Potency [17]

NS(=O)(=O)c1cc2c(cc1Cl)NC(C1CC3C=CC1C3)NS2(=O)=O (configuration not stated)
inactive: outcome [1] | Potency [2] | Potency [4] | Potency [5] | outcome [18] | outcome [6] | outcome [7] | outcome [8] | outcome [9] | outcome [10] | outcome [19] | outcome [11] | outcome [12] | outcome [13] | outcome [20] | outcome [14] | Potency [16] | Potency [17]

O=c1[nH]c(=O)n([C@H]2C[C@H](O)[C@@H](CO)O2)cc1I
inactive: outcome [1] | Potency [4] | Potency [5] | Potency [15] | outcome [18] | outcome [6] | outcome [7] | outcome [8] | outcome [9] | outcome [10] | outcome [19] | outcome [11] | outcome [12] | outcome [13] | outcome [20] | outcome [14]

CCN(CC)CCOCCOC(=O)C1(c2ccccc2)CCCC1
inactive: outcome [1] | Potency [2] | Potency [4] | Potency [5] | outcome [18] | outcome [6] | outcome [7] | outcome [8] | outcome [9] | outcome [10] | outcome [19] | outcome [11] | outcome [12] | outcome [13] | outcome [20] | outcome [14] | Potency [16]

NCCCNCCSP(=O)(O)O
inactive: Potency [2] | outcome [3] | Potency [4] | Potency [5] | Potency [15] | outcome [18] | outcome [6] | outcome [7] | outcome [8] | outcome [9] | outcome [10] | outcome [19] | outcome [11] | outcome [12] | outcome [13] | outcome [20] | outcome [14] | Potency [16]

CCCCC(CC)COC(=O)c1ccccc1O (configuration not stated)
inactive: outcome [1] | Potency [2] | Potency [4] | Potency [5] | outcome [18] | outcome [6] | outcome [7] | outcome [8] | outcome [9] | outcome [10] | outcome [19] | outcome [11] | outcome [12] | outcome [13] | outcome [20] | outcome [14] | Potency [16] | Potency [17]

CCN1CCC[C@H]1CNC(=O)c1cc(S(N)(=O)=O)ccc1OC
inactive: outcome [1] | Potency [2] | Potency [4] | Potency [5] | Potency [15] | outcome [18] | outcome [7] | outcome [8] | outcome [9] | outcome [10] | outcome [19] | outcome [11] | outcome [12] | outcome [13] | outcome [20] | outcome [14] | Potency [16]

N=C(N)c1ccc2cc(OC(=O)c3ccc(N=C(N)N)cc3)ccc2c1
inactive: outcome [1] | Potency [2] | Potency [4] | Potency [5] | outcome [18] | outcome [6] | outcome [7] | outcome [9] | outcome [10] | outcome [19] | outcome [11] | outcome [12] | outcome [13] | outcome [20] | outcome [14]

CCC(C)S (configuration not stated)
inactive: activation [1] -2.85% [at 3.72 µM] | activation [2] 1.12% [at 3.63 µM] | activity, negative = cytotoxicity [4] -7.36% [at 3.63 µM] | activity change, negative = cytotoxicity [5] 9.33% [at 3.63 µM] | fluorescence, relative to Rose Bengal [18] -0.0609% [at 3.72 µM] | fluorescence, % of fluorescein control [6] -0.0052% [at 3.72 µM] | fluorescence, % of triamterene [7] 0.0233% [at 3.72 µM] | fluorescence, % of fluorescent control [8] 0.243% [at 3.72 µM] | fluorescence, % of fluorescein [9] 0.0934% [at 3.72 µM] | fluorescence, % of fluorescent control [10] 0.0638% [at 3.72 µM] | activity change [19] -0.0524% [at 3.72 µM] | fluorescence, % of fluorescent control [11] -0.0589% [at 3.72 µM] | fluorescence, % of Rose Bengal [12] -0.203% [at 3.72 µM] | fluorescence, % of fluorescent control [13] -0.0422% [at 3.72 µM] | fluorescence, % of fluorescein control [20] 0.0002% [at 3.72 µM] | fluorescence, % of fluorescent control [14] -0.0637% [at 3.72 µM] | activation [16] -0.406% [at 3.1 µM] | activity change, negative = inhibition [17] 1.31% [at 3.15 µM]

Nc1c[n+](N2CCOCC2)no1
inactive: Potency [2] | outcome [3] | Potency [4] | Potency [5] | Potency [15] | outcome [18] | outcome [7] | outcome [9] | outcome [10] | outcome [19] | outcome [11] | outcome [12] | outcome [13] | outcome [14] | Potency [16] | Potency [17]

CC1(C)C(O)C(C)(C)C1O (configuration not stated)
inactive: outcome [1] | Potency [2] | Potency [4] | Potency [5] | outcome [18] | outcome [6] | outcome [7] | outcome [8] | outcome [9] | outcome [10] | outcome [19] | outcome [11] | outcome [12] | outcome [13] | outcome [20] | outcome [14] | Potency [16] | Potency [17]
